The source of these data is article PMC7862700, “An all-to-all approach to the identification of sequence-specific readers for epigenetic DNA modifications on cytosine”.

Common to all, as to assay: DAPPL (digital affinity profiling via proximity ligation, sequencing); 10 mM Tris-HCl pH 7.5, 50 mM NaCl, 1 mM DTT, 4% glycerol, room temperature, 30 min; GST-TFs on glutathione beads, 16-mer random dsDNA library, 0.1% formaldehyde crosslink after washing; high values mean tight binding
Details in all cases: protein: recombinant; tags: N-terminal GST; dsDNA, one strand shown

In one experiment the target is T1, FLI1 (Homo sapiens, UniProt Q01543 1-452).
T1 sequence: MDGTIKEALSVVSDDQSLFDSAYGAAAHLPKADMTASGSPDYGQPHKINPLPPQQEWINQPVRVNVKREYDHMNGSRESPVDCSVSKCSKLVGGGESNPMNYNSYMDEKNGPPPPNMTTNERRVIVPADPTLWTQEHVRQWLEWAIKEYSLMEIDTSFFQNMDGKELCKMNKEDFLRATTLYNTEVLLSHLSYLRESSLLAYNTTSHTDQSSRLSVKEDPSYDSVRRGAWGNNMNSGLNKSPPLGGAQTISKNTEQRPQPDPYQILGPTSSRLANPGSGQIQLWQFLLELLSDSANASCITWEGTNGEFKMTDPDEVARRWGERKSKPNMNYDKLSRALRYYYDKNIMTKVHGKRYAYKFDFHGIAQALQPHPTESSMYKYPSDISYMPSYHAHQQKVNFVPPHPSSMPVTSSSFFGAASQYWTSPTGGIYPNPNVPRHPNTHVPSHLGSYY
The method in brief:
(§1)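 Binding signal is defined as a hexamer's read frequency for one factor over its frequency for the tag-only sample. To obtain reads, GST-fused human transcription factors were expressed in yeast, captured on glutathione beads, barcoded with DNA and pooled with that sample. Pools met 200 nmole of a 16-mer random double-stranded DNA library in Tris/NaCl/DTT/glycerol buffer for 30 min at room temperature before washing, 0.1% formaldehyde crosslinking, proximity ligation (BsaI/T4 ligase, 1 h, 37 °C), PCR and Illumina NextSeq500 sequencing.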

The target in the next experiment is T2, ELK1 (Homo sapiens, UniProt P19419 1-428).
T2 sequence: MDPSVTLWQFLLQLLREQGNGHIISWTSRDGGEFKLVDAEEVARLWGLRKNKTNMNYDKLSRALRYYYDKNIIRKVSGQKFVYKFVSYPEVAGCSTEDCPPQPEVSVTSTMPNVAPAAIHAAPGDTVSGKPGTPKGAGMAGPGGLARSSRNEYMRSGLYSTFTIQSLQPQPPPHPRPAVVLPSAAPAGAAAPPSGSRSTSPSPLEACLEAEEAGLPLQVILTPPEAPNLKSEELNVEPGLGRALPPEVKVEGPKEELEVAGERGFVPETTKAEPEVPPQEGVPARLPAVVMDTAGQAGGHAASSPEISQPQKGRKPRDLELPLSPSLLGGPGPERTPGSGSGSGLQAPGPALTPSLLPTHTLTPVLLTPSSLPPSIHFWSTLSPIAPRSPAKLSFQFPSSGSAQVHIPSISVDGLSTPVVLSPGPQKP
The gist of the method:
as §1

Another experiment addresses T3, GABPA (Homo sapiens, UniProt Q06546 1-454).
T3 sequence: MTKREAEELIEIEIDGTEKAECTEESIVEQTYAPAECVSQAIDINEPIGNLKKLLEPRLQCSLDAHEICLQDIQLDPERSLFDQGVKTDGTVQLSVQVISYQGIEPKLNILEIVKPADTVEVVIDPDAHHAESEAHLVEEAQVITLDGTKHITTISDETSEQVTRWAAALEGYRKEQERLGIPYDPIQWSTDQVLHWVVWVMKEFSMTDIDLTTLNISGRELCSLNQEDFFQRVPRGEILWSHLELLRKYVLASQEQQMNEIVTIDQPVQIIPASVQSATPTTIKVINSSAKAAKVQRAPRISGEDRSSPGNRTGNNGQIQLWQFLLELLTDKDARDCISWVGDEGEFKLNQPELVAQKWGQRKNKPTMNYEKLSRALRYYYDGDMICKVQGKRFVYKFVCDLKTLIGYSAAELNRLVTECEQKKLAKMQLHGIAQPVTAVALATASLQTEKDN
The gist of the method:
as §1

The next experiment addresses T4, ERG (Homo sapiens, UniProt P11308 1-479).
T4 sequence: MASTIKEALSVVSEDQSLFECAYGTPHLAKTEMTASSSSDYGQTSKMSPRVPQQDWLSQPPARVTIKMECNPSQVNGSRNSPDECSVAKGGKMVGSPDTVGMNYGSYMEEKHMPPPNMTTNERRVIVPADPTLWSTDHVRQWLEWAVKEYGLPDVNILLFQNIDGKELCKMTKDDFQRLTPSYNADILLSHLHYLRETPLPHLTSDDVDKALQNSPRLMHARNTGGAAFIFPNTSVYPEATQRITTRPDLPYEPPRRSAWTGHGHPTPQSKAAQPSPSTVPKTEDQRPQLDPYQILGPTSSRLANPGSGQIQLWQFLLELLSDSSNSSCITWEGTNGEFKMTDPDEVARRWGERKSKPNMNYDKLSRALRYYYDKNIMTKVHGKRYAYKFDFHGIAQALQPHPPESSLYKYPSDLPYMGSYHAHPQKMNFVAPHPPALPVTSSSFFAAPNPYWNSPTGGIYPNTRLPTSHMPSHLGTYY
The gist of the method:
as §1

Another experiment has as its target ELF1 (Homo sapiens, UniProt P32519 1-619). The method in brief:
as §1

In the next experiment the target is T5, EHF (Homo sapiens, UniProt Q9NZC4 1-300).
T5 sequence: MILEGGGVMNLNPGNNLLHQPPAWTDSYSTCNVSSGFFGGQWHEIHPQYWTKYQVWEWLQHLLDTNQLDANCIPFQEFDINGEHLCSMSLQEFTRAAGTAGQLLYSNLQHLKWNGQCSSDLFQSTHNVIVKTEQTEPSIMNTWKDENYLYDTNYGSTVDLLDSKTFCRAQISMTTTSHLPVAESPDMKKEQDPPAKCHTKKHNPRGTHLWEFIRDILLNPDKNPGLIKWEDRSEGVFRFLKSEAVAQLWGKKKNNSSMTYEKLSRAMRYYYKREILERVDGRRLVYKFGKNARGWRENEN
The gist of the method:
as §1

For a further experiment, the target named is SPI1 (Homo sapiens, UniProt P17947 1-270). The method in brief: as §1
A further experiment has as its target SPIB (Homo sapiens, UniProt Q01892 1-262). The gist of the method: as §1
The target of the next experiment is T6, ELK3 (Homo sapiens, UniProt P41970 1-407).
T6 sequence: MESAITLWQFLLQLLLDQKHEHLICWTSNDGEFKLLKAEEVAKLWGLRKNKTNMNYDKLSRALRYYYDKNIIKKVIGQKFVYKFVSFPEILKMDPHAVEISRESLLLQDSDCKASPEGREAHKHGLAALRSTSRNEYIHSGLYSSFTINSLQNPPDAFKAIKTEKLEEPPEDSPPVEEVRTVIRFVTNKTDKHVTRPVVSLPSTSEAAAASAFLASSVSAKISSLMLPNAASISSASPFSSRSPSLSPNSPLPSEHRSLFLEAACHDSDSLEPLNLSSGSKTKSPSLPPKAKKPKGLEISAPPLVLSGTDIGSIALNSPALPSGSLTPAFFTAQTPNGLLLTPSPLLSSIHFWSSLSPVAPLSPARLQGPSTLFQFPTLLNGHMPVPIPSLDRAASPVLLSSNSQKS
The gist of the method:
as §1

ELF1, sequence (P32519 whole entry): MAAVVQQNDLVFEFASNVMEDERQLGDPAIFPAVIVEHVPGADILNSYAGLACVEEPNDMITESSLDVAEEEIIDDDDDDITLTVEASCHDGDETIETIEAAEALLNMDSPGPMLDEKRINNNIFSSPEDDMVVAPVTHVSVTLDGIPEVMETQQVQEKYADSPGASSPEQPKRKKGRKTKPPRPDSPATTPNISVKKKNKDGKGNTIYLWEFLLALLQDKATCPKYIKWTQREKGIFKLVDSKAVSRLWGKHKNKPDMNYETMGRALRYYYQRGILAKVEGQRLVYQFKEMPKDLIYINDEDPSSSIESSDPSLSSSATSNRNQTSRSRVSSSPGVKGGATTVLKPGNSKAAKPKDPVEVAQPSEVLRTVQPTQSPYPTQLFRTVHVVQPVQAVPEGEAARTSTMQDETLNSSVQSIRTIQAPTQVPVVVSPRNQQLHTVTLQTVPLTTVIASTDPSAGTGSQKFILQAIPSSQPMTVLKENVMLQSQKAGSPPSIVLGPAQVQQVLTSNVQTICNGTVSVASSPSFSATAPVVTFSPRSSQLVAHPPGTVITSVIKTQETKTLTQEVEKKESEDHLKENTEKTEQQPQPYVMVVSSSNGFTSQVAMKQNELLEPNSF
SPIB, sequence (Q01892 whole entry): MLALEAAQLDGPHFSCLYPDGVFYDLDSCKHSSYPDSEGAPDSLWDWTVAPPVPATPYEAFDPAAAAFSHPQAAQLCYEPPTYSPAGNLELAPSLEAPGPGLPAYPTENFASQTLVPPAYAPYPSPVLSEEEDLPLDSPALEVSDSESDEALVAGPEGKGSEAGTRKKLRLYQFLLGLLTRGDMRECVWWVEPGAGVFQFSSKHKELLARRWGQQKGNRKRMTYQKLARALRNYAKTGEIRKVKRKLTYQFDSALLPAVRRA

In the case of TATTGA, the binding signal is 1.1 fold enrichment (6-mer frequency, TF over GST control) in the experiment with FLI1; 1.16 fold enrichment (6-mer frequency, TF over GST control) in the experiment with ELK1; 1.09 fold enrichment (6-mer frequency, TF over GST control) with GABPA; 1.13 fold enrichment (6-mer frequency, TF over GST control) with ERG; 1.18 fold enrichment (6-mer frequency, TF over GST control) with ELF1; 1.15 fold enrichment (6-mer frequency, TF over GST control) with EHF. The binding signal in the experiment with SPI1 was 1.05 fold enrichment (6-mer frequency, TF over GST control); with SPIB, 1.11 fold enrichment (6-mer frequency, TF over GST control); with ELK3, 1.01 fold enrichment (6-mer frequency, TF over GST control).

In the case of CTGCTA, the binding signal was 1.38 fold enrichment (6-mer frequency, TF over GST control) with FLI1; 1.53 fold enrichment (6-mer frequency, TF over GST control) with ELK1; 1.46 fold enrichment (6-mer frequency, TF over GST control) with GABPA; 1.39 fold enrichment (6-mer frequency, TF over GST control) with ERG; 1.47 fold enrichment (6-mer frequency, TF over GST control) with ELF1; 1.5 fold enrichment (6-mer frequency, TF over GST control) with EHF. Further, the binding signal in the experiment with SPI1 is 1.53 fold enrichment (6-mer frequency, TF over GST control); in the experiment with SPIB it was 1.43 fold enrichment (6-mer frequency, TF over GST control); with ELK3 it was 1.42 fold enrichment (6-mer frequency, TF over GST control).

On to TAACCC, for which the binding signal with FLI1 is 1.31 fold enrichment (6-mer frequency, TF over GST control); in the experiment with ELK1, 1.4 fold enrichment (6-mer frequency, TF over GST control); with GABPA, 1.25 fold enrichment (6-mer frequency, TF over GST control); with ERG, 1.23 fold enrichment (6-mer frequency, TF over GST control); with ELF1 it was 1.28 fold enrichment (6-mer frequency, TF over GST control); in the experiment with EHF, 1.25 fold enrichment (6-mer frequency, TF over GST control). Moreover, the binding signal with SPI1 was 1.18 fold enrichment (6-mer frequency, TF over GST control); in the experiment with SPIB it was 1.21 fold enrichment (6-mer frequency, TF over GST control); with ELK3, 1.38 fold enrichment (6-mer frequency, TF over GST control).

With GTTTCG, the binding signal was 1.28 fold enrichment (6-mer frequency, TF over GST control) in the experiment with FLI1; 1.22 fold enrichment (6-mer frequency, TF over GST control) with ELK1; 1.22 fold enrichment (6-mer frequency, TF over GST control) with GABPA; 1.25 fold enrichment (6-mer frequency, TF over GST control) with ERG; 1.27 fold enrichment (6-mer frequency, TF over GST control) with ELF1; 1.33 fold enrichment (6-mer frequency, TF over GST control) in the experiment with EHF. Further, the binding signal with SPI1 was 1.25 fold enrichment (6-mer frequency, TF over GST control); with SPIB, 1.23 fold enrichment (6-mer frequency, TF over GST control); in the experiment with ELK3, 1.15 fold enrichment (6-mer frequency, TF over GST control).

As to CTATGC, the binding signal with FLI1 was 1.41 fold enrichment (6-mer frequency, TF over GST control); with ELK1, 1.56 fold enrichment (6-mer frequency, TF over GST control); with GABPA, 1.53 fold enrichment (6-mer frequency, TF over GST control); with ERG, 1.39 fold enrichment (6-mer frequency, TF over GST control); in the experiment with ELF1, 1.47 fold enrichment (6-mer frequency, TF over GST control); with EHF, 1.31 fold enrichment (6-mer frequency, TF over GST control). Further, the binding signal with SPI1 was 1.38 fold enrichment (6-mer frequency, TF over GST control); with SPIB, 1.48 fold enrichment (6-mer frequency, TF over GST control); with ELK3 it was 1.4 fold enrichment (6-mer frequency, TF over GST control).

Regarding ATCTAT, the binding signal with FLI1 is 1.15 fold enrichment (6-mer frequency, TF over GST control); in the experiment with ELK1, 1.14 fold enrichment (6-mer frequency, TF over GST control); in the experiment with GABPA it was 1.17 fold enrichment (6-mer frequency, TF over GST control); with ERG, 1.09 fold enrichment (6-mer frequency, TF over GST control); in the experiment with ELF1, 1.16 fold enrichment (6-mer frequency, TF over GST control); with EHF, 1.12 fold enrichment (6-mer frequency, TF over GST control). Also, the binding signal in the experiment with SPI1 was 1.09 fold enrichment (6-mer frequency, TF over GST control); in the experiment with SPIB, 1.15 fold enrichment (6-mer frequency, TF over GST control); with ELK3, 1.13 fold enrichment (6-mer frequency, TF over GST control).

In the case of ACTCGT, the binding signal with FLI1 is 1.19 fold enrichment (6-mer frequency, TF over GST control); with ELK1 it was 1.37 fold enrichment (6-mer frequency, TF over GST control); with GABPA, 1.26 fold enrichment (6-mer frequency, TF over GST control); in the experiment with ERG it was 1.19 fold enrichment (6-mer frequency, TF over GST control); in the experiment with ELF1 it was 1.25 fold enrichment (6-mer frequency, TF over GST control); with EHF, 1.26 fold enrichment (6-mer frequency, TF over GST control). Moreover, the binding signal with SPI1 was 1.17 fold enrichment (6-mer frequency, TF over GST control); with SPIB, 1.26 fold enrichment (6-mer frequency, TF over GST control); in the experiment with ELK3, 1.19 fold enrichment (6-mer frequency, TF over GST control).

With ACTACC, the binding signal with FLI1 was 1.61 fold enrichment (6-mer frequency, TF over GST control); with ELK1 it was 1.72 fold enrichment (6-mer frequency, TF over GST control); with GABPA, 1.67 fold enrichment (6-mer frequency, TF over GST control); in the experiment with ERG it was 1.63 fold enrichment (6-mer frequency, TF over GST control); with ELF1, 1.71 fold enrichment (6-mer frequency, TF over GST control); in the experiment with EHF, 1.51 fold enrichment (6-mer frequency, TF over GST control). Further, the binding signal in the experiment with SPI1 is 1.69 fold enrichment (6-mer frequency, TF over GST control); with SPIB it was 1.69 fold enrichment (6-mer frequency, TF over GST control); with ELK3, 1.63 fold enrichment (6-mer frequency, TF over GST control).
